Among the data in PubChem BioAssay (EPA / NIEHS) are outcome and AC50 values, retold here.

“And” between values parts separate entries of the source, which are not always exact repeats. Equal entries are not always repeated. Results filed as inconclusive are left out. Some structures have more than one record in an assay (separate samples or runs), and their calls can disagree. The source made the active and inactive calls. Rule for the calls, unless noted: active = hit-call score of the fitted dose curve at least 0.9, where 1 is the maximum; inactive = score below 0.9.

Assay [1] is described as follows: CCTE_Shafer_MEA_dev_AB: CCTE's Alamar Blue Assay for Cytotoxicity in the Neural Network Formation Assay, Shafer Lab (AID 2284083; active = hit-call score of the fitted dose curve at least 0.9, where 1 is the maximum;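 note: resazurin reduction fluorescence as viability of cultured neurons; twelve days of exposure from plating with re-dosing on DIV 5 and 9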). In short, it runs like this: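 Resazurin fluorescence, relative to DMSO, gauges viability after twelve days of exposure that began at plating of rat cortical neurons (1.5 x 10^5 cells/well, 48-well MEA); treatment renewed with full medium exchange on DIV 5 and 9.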
Background: Resazurin is reduced to fluorescent resorufin, in cell work by metabolically active cells.

Assay [2] in a line: CCTE_Shafer_MEA_acute_LDH: CCTE's Lactate Dehydrogenase Assay for Cytotoxicity in the Neural Acute Assay, Shafer Lab (AID 2284086; active = hit-call score of the fitted dose curve at least 0.9, where 1 is the maximum;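 note: active means LDH release rises above DMSO vehicle level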). Summed up:
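LDH released during 40 min compound exposure of primary rat cortical cultures, quantified by absorbance at 490 nm in collected medium. Fitting direction positive versus DMSO vehicle.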

Assay [3] is described as follows: CCTE_Shafer_MEA_dev_mutual_information_norm: CCTE's Neural Network Formation Assay for Mutual Information Normalization, Shafer Lab (AID 2284091).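 For AC50: mutual information between electrodes summarised as area under curve across four recording days; potency is for a decrease in mutual information relative to DMSO.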 Summed up:
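Shared information across electrodes, tracked on days 5, 7, 9 and 12 of network development and collapsed as trapezoidal area under the curve. Rat cortical cultures were treated continuously from plating, with treatment renewed at feeds on DIV 5 and 9; DMSO baseline, negative-direction fit.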

Assay [4] in a line: CCTE_Shafer_MEA_dev_correlation_coefficient_mean: CCTE's Neural Network Formation Assay for Mean Correlation Coefficient, Shafer Lab (AID 2284093).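 For AC50: well mean pairwise spike train correlation integrated as AUC over recording days 5 to 12; potency fitted for loss of correlation relative to DMSO vehicle wells.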 In short, it runs like this:
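Primary rat cortical neurons on PEI-coated 48-well MEA plates (16 electrodes/well) were exposed from plating day 0 through DIV12, with compound renewed at DIV5 and 9. Pairwise spike correlations were averaged per well; trapezoidal AUC across DIV5, 7, 9, 12.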

Assay [5] is described as follows: UKN2_HCS_IMR90_neural_migration: University of Konstanz (UKN) Leist Lab Neural Crest Cell Migration Assay in human induced IMR90 Pluripotent Stem Cells (UKN2) (AID 2284204). Conditions: actives raise or lower the signal. Summed up: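 High-content imaging of calcein-AM and Hoechst stained cells quantifies migration into a stopper-defined gap after 24 h compound exposure. Neural crest cells from IMR90 iPSC migrated 24 h in EGF/FGF N2-S medium before dosing; DMSO baseline.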

Assay [6] can be described thus: UKN4_HCS_LUHMES_neurite_outgrowth: University of Konstanz (UKN) Leist Lab Neurite Outgrowth Assay in human LUHMES cells (UKN4) (AID 2284206). To be noted: actives raise or lower the signal. Summed up: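 After 24 h compound treatment beginning shortly after replating of 2-day-differentiated LUHMES cells, calcein-AM and H-33342 live staining allowed high-content imaging of neurite area and viability. Fitted bidirectionally against DMSO.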

Assay [7] is described as follows: IUF_NPC1b_proliferation_BrdU_72hr: Leibniz Research Institute for Environmental Medicine (IUF) 72-hour Neural Progenitor Cell Bromodeoxyuridine (BrdU) Proliferation Assay (NPC1b) (AID 2284207). In short, it runs like this: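 Human fetal cortex-derived (GW 16-19) neural progenitor spheres, 0.25-0.35 mm, one per well in EGF/FGF proliferation medium, exposed to compound for 72 h at 37C, pH 7.2-7.6. BrdU incorporation over the final 16 h read by luminescence ELISA, relative to DMSO.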

Assay [8] is described as follows: IUF_NPC1a_proliferation_area_72hr: Leibniz Research Institute for Environmental Medicine (IUF) 72-hour Neural Progenitor Cell Proliferation Area Assay (NPC1a) (AID 2284208). In short, it runs like this: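 Spheres of 0.3 mm are plated singly in growth-factor medium and exposed from day 0. After three days at 37C and 5% CO2, sphere area is measured by phase contrast imaging, with activity referenced to DMSO.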

A short description of assay [9]: IUF_NPC1_viability_72hr: Viability Assessment at 72 hours in the Leibniz Research Institute for Environmental Medicine (IUF) Neural Progenitor Cell Proliferation Assay (NPC1) (AID 2284209). In short, it runs like this:
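Viability was measured by resazurin-to-resorufin fluorescence (alamar blue) after 72 h of continuous exposure without compound renewal. Each well held one hNPC sphere (gestational week 16-19 fetal cortex, 0.25-0.35 mm) cultured in EGF/FGF proliferation medium at 37C and pH 7.2-7.6.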

The nature of assay [10]: CCTE_Mundy_HCI_Cortical_Synap_Neur_Matur_NeuriteSpotCountPerNeuriteLength: CCTE's Synaptogenesis and Neurite Maturation Assay in rat cortical cells for Neurite Spot Count per Neurite Length, Mundy Lab (AID 2284210). In short, it runs like this:
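Synaptophysin spots per unit neurite length, measured by automated imaging of MAP2/synaptophysin/Hoechst-stained neurons. Cultures from rat cortex received chemical at DIV 7 with media change through DIV 12; glial growth arrested by AraC at DIV 5; DMSO baseline.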

Assay [11] is described as follows: CCTE_Mundy_HCI_Cortical_Synap_Neur_Matur_BPCount: CCTE's Synaptogenesis and Neurite Maturation Assay in rat cortical cells for Branch Point Count, Mundy Lab (AID 2284211). Summed up:
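HCI read-out of branch points from MAP2/synaptophysin/Hoechst immunofluorescence; rat cortical cultures, AraC DIV 5, dosing DIV 7, fixed DIV 12; fit in positive direction vs DMSO baseline.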

A short description of assay [12]: CCTE_Mundy_HCI_Cortical_NOG_NeuriteLength: CCTE's Neurite Outgrowth Assay in rat cortical cells for Neurite Length, Mundy Lab (AID 2284213).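 For AC50: neurites imaged about 48 to 50 h after chemical exposure began.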 In short, it runs like this:
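First, rat primary cortical cells were plated and, 2 h later, given test chemical as a 1/10 dilution. Finally, βIII-tubulin immunostaining enabled automated imaging of neurite length.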

The nature of assay [13]: CCTE_Mundy_HCI_Cortical_Synap_Neur_Matur_NeuriteLength: CCTE's Synaptogenesis and Neurite Maturation Assay in rat cortical cells for Neurite Length, Mundy Lab (AID 2284214). Summed up: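 Neurite length quantified by automated high-content imaging of MAP2, synaptophysin and Hoechst staining. Rat cortical cells received chemical from DIV 7 to DIV 12 […], glial growth arrested by AraC at DIV 5; DMSO baseline.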

A short description of assay [14]: CCTE_Mundy_HCI_Cortical_Synap_Neur_Matur_NeuriteSpotCountPerNeuron: CCTE's Synaptogenesis and Neurite Maturation Assay in rat cortical cells for Neurite Spot Count per Neuron Count, Mundy Lab (AID 2284215). In short, it runs like this:
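Rat cortical primary cultures; AraC DIV 5 to arrest glia; dosing + media change DIV 7; fixed DIV 12. Anti-MAP2/anti-synaptophysin, Hoechst nuclei; HCI puncta count per neuron, positive fitting direction vs DMSO.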

The nature of assay [15]: CCTE_Mundy_HCI_Cortical_Synap_Neur_Matur_SynapseCount: CCTE's Synaptogenesis and Neurite Maturation Assay in rat cortical cells for Synapse Count, Mundy Lab (AID 2284218). Summed up:
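High-content imaging of synaptophysin puncta per MAP2-positive neuron (Hoechst nuclei) in rat cortical cells exposed DIV 7–12 after glial arrest with AraC at DIV 5; decrease relative to DMSO scored.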

Assay [16] can be described thus: CCTE_Mundy_HCI_Cortical_Synap_Neur_Matur_NeuriteCount: CCTE's Synaptogenesis and Neurite Maturation Assay in rat cortical cells for Neurite Count, Mundy Lab (AID 2284222).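 For outcome: exposure from day 7 to day 12 in vitro with readout at day 12.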 In short, it runs like this:
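Rat cortical neurons, 96-well; AraC DIV 5; chemical + media change DIV 7; end DIV 12. Fix PFA/Hoechst, anti-MAP2 + anti-synaptophysin IF. HCI neurite count vs DMSO baseline.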

Assay [17] can be described thus: CCTE_Mundy_HCI_hN2_NOG_NeuriteCount: CCTE's Neurite Outgrowth Assay in human hN2 cells for Neurite Count, Mundy Lab (AID 2284219; active = hit-call score of the fitted dose curve at least 0.9, where 1 is the maximum). Summed up: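 In this morphology assay, hNP1-derived neurons received test chemical 2 h post-plating and were fixed two days later in warm paraformaldehyde/sucrose containing Hoechst 33342. Neurites, labelled by rabbit anti-βIII-tubulin (1:800) and Alexa Fluor-488 (1:500), were counted automatically.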

A short description of assay [18]: CCTE_Mundy_HCI_hN2_NOG_NeuriteLength: CCTE's Neurite Outgrowth Assay in human hN2 cells for Neurite Length, Mundy Lab (AID 2284220; active = hit-call score of the fitted dose curve at least 0.9, where 1 is the maximum). In short, it runs like this: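 Plate hNP1-derived neurons, then add chemical 2 h later as a 1/10 dilution. Stain with anti-βIII-tubulin then Alexa Fluor-488 secondary, and image automatically to measure neurite length.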
A short description of assay [19]: CCTE_Mundy_HCI_hN2_NOG_NeuronCount: CCTE's Neurite Outgrowth Assay in human hN2 cells for Neuron Count, Mundy Lab (AID 2284221; active = hit-call score of the fitted dose curve at least 0.9, where 1 is the maximum). In short, it runs like this: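 Read-out is the number of betaIII-tubulin-positive neurons imaged by automated high-content analysis, with DMSO as negative control.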

Turning to `N#Cc1nn(-c2c(Cl)cc(C(F)(F)F)cc2Cl)c(N)c1S(=O)C(F)(F)F` (centres undefined), the compound was called inactive in assay [1], in assay [2], in [3], in assay [4], in assay [7] and in [8]. Also, the call in [9], in assay [11], in assay [12], in assay [13] and in [16] was inactive. In addition, the concentration at half-maximal activity (AC50) (commonly the midpoint of the concentration-response curve, whichever way the signal moves) was 21.3 µM (active) in assay [5]; 16.1 µM (active) in assay [6]; 15 µM (active) in assay [10]; 3.22 µM (active) in [14]; 3.22 µM (active) in assay [15].

Regarding `CCOc1cc(Oc2ccc(C(F)(F)F)cc2Cl)ccc1[N+](=O)[O-]`, the AC50 in assay [1] is 30 µM (active); in [3], 4.49 µM (active); in [4], 6.5 µM (active); in [10], 14.3 µM (active); in assay [11], 14.8 µM (active); in assay [12], 50 µM (active). For the same compound, the AC50 in [13] was 16.1 µM (active); in assay [14] it was 11.6 µM (active); in assay [15] it was 11.9 µM (active); in assay [16], 16.6 µM (active). Besides, the outcome in assay [5], in assay [7], in assay [8] and in assay [9] was inactive.

Consider `CS/C(C)=N/OC(=O)N(C)SN(C)C(=O)O/N=C(\C)SC`, for which the call in assay [2] was inactive.

For the compound `Fc1ccc(Oc2ccnc3cc(Cl)cc(Cl)c23)cc1`, the compound was called inactive in assay [2].

For `C=CC1(C)OC(=O)N(c2cc(Cl)cc(Cl)c2)C1=O` (centres undefined), the compound was called inactive in assay [1], in assay [3], in assay [5], in assay [7], in assay [8] and in assay [9]. Besides, the compound was called inactive in [10], in assay [11], in [12], in assay [13], in assay [14] and in [15]. Also, the compound was classed as inactive in assay [16]. For the same compound, the AC50 in assay [4] is 50 µM (active).

`C=CCC1=C(C)[C@@H](OC(=O)[C@@H]2[C@@H](C=C(C)C)C2(C)C)CC1=O`: the AC50 in assay [1] was 1.98 µM (active); in assay [3] it was 2.61 µM (active); in [10], 20.5 µM (active); in [11], 26.6 µM (active); in [13], 23.9 µM (active); in assay [14] it was 22.1 µM (active). For the same compound, the AC50 in assay [15] is 22.2 µM (active); in assay [16] it was 23.7 µM (active). In addition, the outcome in assay [2] and in assay [12] was inactive.

On to `CCOC(=O)CC(SP(=S)(OC)OC)C(=O)OCC` (centres undefined), for which the AC50 in [1] was 22.9 µM (active) and 25.1 µM (active); in assay [3] it was 7.87 µM (active) and 3.88 µM (active); in [4] it was 12.7 µM (active) and 22.6 µM (active); in assay [11], 50 µM (active); in assay [12], 77.6 µM (active) and 15 µM (active); in [13], 61.9 µM (active). Also, the AC50 in assay [14] was 50 µM (active); in assay [15] it was 50 µM (active); in [17] it was 34.8 µM (active); in [18], 34.2 µM (active); in [19], 33.6 µM (active). In addition, the compound was classed as inactive in assay [7], in assay [8], in [9], in [10], in assay [11] and in [13]. For the same compound, the call in assay [14], in [15] and in assay [16] was inactive.

For `COc1ccc(C(c2ccc(OC)cc2)C(Cl)(Cl)Cl)cc1`, the AC50 was 12.2 µM (active) in assay [1], 1.97 µM (active) in assay [3] and 2.95 µM (active) in assay [4].
